# Compound activity as filed in PubChem BioAssay.
# APOBEC3A inh: inhibitors of human APOBEC3A DNA deaminase; P31941; actives 0.41% (n = 330,000); recombinant A3A, FAM/TAMRA ssDNA deamination fluorescence; inhibition, % at 20 µM; AID 493011;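 active = at least 40% inhibition at 20 µM here, with at most 30% in a related deaminase screen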;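 also: plate controls were A3A with DMSO for no effect and wells lacking A3A enzyme for full effect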
# aDG glyco up: alpha-DG glycosylation activation; Pro5-aDG cells, alpha-DG glycosylation AlphaScreen (IIH6); 0% Pro5, 100% B10-LARGE cell signal; activation, % at 10 µM; actives 0.22% (n = 360,000);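 active = activation of at least 8% versus controls, or a plate z-score of at least 8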;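 also: Pro5 are CHO cells carrying HIG-tagged alpha-DG that lacks glycosylation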
# ALR inh: inhibitors of human sulfhydryl oxidase ALR | P55789 | AID 485317 | actives 3.8% (n = 290,000) | purified ALR, DTT oxidation, H2O2 HRP-luminol luminescence | inhibition, % (concentration not given with the values);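 active = mean replicate inhibition above about 79%, with every replicate also reaching it, limit read from the data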
# Target sequence (P55789 whole entry, looked up): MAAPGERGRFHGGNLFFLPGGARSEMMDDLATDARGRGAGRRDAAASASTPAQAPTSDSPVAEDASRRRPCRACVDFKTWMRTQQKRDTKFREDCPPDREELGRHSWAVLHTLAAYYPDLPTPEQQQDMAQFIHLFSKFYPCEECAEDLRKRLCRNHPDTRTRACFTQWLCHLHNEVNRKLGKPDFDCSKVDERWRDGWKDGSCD
# APOBEC3G inh: blocks human APOBEC3G single-stranded DNA deamination. Q9HC16. recombinant A3G, ssDNA deamination FAM/TAMRA fluorescence. inhibition, % at 20 µM. actives 0.28% (n = 330,000);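 active = inhibition of at least 40% at 20 µM, with no more than 30% in the related APOBEC3A deaminase screen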;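 also: plate controls were DMSO wells with A3G for no effect and wells lacking A3G enzyme for full effect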
# Target sequence (Q9HC16 whole entry, looked up): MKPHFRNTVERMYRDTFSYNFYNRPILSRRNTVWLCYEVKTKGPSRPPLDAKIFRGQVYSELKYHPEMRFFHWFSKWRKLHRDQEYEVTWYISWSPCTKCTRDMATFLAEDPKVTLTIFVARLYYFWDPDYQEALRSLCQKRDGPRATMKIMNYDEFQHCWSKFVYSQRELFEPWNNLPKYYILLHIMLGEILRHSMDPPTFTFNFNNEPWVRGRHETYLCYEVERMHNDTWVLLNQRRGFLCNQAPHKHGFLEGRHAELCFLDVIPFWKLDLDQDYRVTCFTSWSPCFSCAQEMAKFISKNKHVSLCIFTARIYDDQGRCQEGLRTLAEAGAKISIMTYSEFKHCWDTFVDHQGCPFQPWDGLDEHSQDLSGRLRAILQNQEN
# rCAG binder: r(CAG) repeat RNA binding. TO-PRO-1 dye displacement fluorescence. AID 651821. inhibition, % at 3 µM. actives 1.3% (n = 370,000);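 active = inhibition above the plate cutoff, the mean of all test compounds on that plate plus 3 SD, cut at about 35% in these data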;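 also: 0% = DMSO alone and 100% = 100 µM mitoxantrone as full dye displacement; higher means more dye released from RNA so lower well fluorescence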
# PHOSPHO1 block: blocks human PHOSPHO1 phosphatase activity; Q8TCT1; recombinant PHOSPHO1, absorbance phosphatase assay; inhibition, % at 13.3 µM; actives 1.1% (n = 290,000); AID 1565; in the data active = inhibition above about 60%
# APOBEC3A confirm: confirmation of human APOBEC3A DNA deaminase inhibitors; shares compounds with APOBEC3A inh; recombinant A3A, ssDNA deaminase UDG fluorescence assay; inhibition, % at 20 µM; actives 63% (n = 1,400);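 active = inhibition reaching a set limit, 80% of the first screen's cutoff, at 20 µM in any replicate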;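 also: plate controls were DMSO wells with A3A for no effect and wells lacking A3A enzyme for full effect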
# UDG ctr A3A: inhibits UDG, flagging false APOBEC3A inhibitors. shares compounds with APOBEC3A inh. UDG counterscreen, FAM/TAMRA uracil oligo fluorescence. inhibition, % at 20 µM. 1,000 tested, under 10 active; call rule not given here
# The depositor's hits bear a star; · = not tested or not shown. Rows were chosen to be rich in hits. Some 5.4% of all compounds tested hit in one or more screens of this group.
SMILES,APOBEC3A inh,aDG glyco up,ALR inh,APOBEC3G inh,rCAG binder,PHOSPHO1 block,APOBEC3A confirm,UDG ctr A3A
O=C(COc1ncnc2ccccc12)Nc1cccc(S(=O)(=O)N2CCOCC2)c1,2.1,-0.1,-2.1,-2.1,3.8,9.1,·,·
CCCNc1c(F)c(F)c2c(C)c3ccccc3nc2c1F,42.1*,0.6,2.8,-3.4,26.2,10.0,-8.6,-17.6
Cc1cccc(NC(=O)CSc2ccc(C(N)=O)cc2[N+](=O)[O-])c1C,44.4*,3.2,-0.1,23.1,4.2,0.8,5.6,·
Nc1ccn(C2CSC(CO)O2)c(=O)n1 (configuration not stated),·,-0.3,·,·,4.5,·,·,·
CCn1c2ccccc2c2cc(NC(=O)c3cc4c(C)nn(-c5ccccc5)c4s3)ccc21,·,·,·,·,20.4,·,·,·
COc1ccc(C(=O)OCCCN(C)C2CN(Cc3cn(Cc4ccccc4Cl)nn3)S(=O)(=O)C2)cc1OC (configuration not stated),·,·,·,·,2.3,·,·,·
CCc1ccc(NS(=O)(=O)c2ccc(C)c(C(=O)N3CCOCC3)c2)cc1,74.5*,-0.2,2.5,14.8,-4.7,17.4,90.7*,-5.2
COc1ccc2c(C)cc(N3CCN(Cc4ccccc4)CC3)nc2c1,41.0*,0.0,-2.5,3.6,-4.3,24.1,24.8,·
CC(C)CCNC(=O)Cn1cc2c(n1)CCCCC2,-1.6,0.1,-7.3,-5.8,-2.3,14.1,·,·
O=C(Nc1ccccc1)c1ccc(CSc2ncccn2)cc1,43.3*,1.0,-0.4,18.6,-0.5,-14.3,19.8,·
C[n+]1cnn2c1SCC1(COC1)C2,45.4*,0.0,-26.3,26.1,-3.0,92.3*,85.0*,-0.8
COCc1cc(=O)n2[nH]cc(-c3ccccc3)c2n1,-2.0,-0.2,50.0,-0.3,7.8,13.0,·,·
O=C(Nc1ccccc1F)c1ccc(CSc2ncccn2)cc1,69.7*,-0.3,7.1,11.6,-3.4,17.9,55.2*,-3.3
O=c1[nH]ncc2c3ccccc3n(Cc3ccccc3F)c12,43.5*,-0.1,-4.4,-7.5,32.2,31.7,-6.3,1.2
Cc1cc(C(=O)NCc2ccc(C(=O)O)o2)c(C)o1,46.7*,0.1,-0.4,15.8,·,9.5,48.0*,5.0
COc1ccc(NC(=O)CN(C)C(=O)c2cccc(S(=O)(=O)N3CCN(C)CC3)c2)cc1,55.2*,0.6,-11.4,7.5,1.2,·,15.5,·
O=C(Nc1nc2ccccc2s1)C1CCN(S(=O)(=O)c2cc([N+](=O)[O-])ccc2Cl)CC1,80.2*,0.8,·,21.9,13.9,39.0,39.8*,·
O=C(CSc1cn(CC(=O)N2CCCCCC2)c2ccccc12)NCC1CCCO1 (configuration not stated),-1.5,0.0,51.7,-4.9,-8.3,-4.6,·,·
COc1cccc(N=C2NC(=O)/C(=C/c3cc([N+](=O)[O-])ccc3O)S2)c1,-0.1,-0.1,45.1,-10.5,12.4,30.8,·,·
CCc1cc2c(nc1CC)CCCN2CCOC,·,·,·,·,5.2,·,·,·
C#CCNC(=O)C[C@H]1C[C@@]2(C(=O)OC)C(=C[C@H](COCc3ccccc3)O[C@@H]2C)N(Cc2cccc3ccccc23)C1=O,·,·,·,·,8.0,·,·,·
CCOC(=O)CSc1ccc(-c2nc3cc(C)c(C)cc3[nH]2)cn1,-3.9,3.4,55.2,-7.2,7.1,35.1,·,·
C/C(=N\NC(=O)Cc1c(C)[nH][nH]c1=O)c1cccc(Br)c1,-2.8,0.0,·,-7.6,1.0,-4.9,·,·
CCCCN=C(N)NC(=O)OCc1ccccc1,·,·,·,·,-1.9,·,·,·
CCOc1ccc(N(CC(=O)N/N=C/c2ccc(OC(C)C)cc2)S(C)(=O)=O)cc1,51.7*,-0.1,-0.2,8.5,0.0,-12.3,26.3,·
SMILES,APOBEC3A inh,aDG glyco up,ALR inh,APOBEC3G inh,rCAG binder,PHOSPHO1 block,APOBEC3A confirm,UDG ctr A3A
CCN1CCN(S(=O)(=O)c2ccc(Cl)c(C(=O)N(CC)CC(=O)Nc3ccc(OC)cc3)c2)CC1,54.3*,0.0,-0.8,16.8,-3.5,-36.3,71.0*,-0.7
COC(=O)c1[nH]c2ccc(Cl)cc2c1NC(=O)CN1CCc2cc(OC)c(OC)cc2C1,41.2*,0.1,0.8,8.9,6.7,-16.2,60.5*,-3.0
Cc1cccc(CSc2nc3c(cc2C#N)CCC3)c1,-1.4,0.1,-1.3,-9.3,2.1,24.2,·,·
COCC#Cc1ccc(CC[C@H]2O[C@H]3CC[C@H](CO)O[C@H]3C[C@H]2n2cc(C(C)(C)O)nn2)cc1,·,·,·,·,-1.1,·,·,·
O=c1oc2c3c4c(cc2c(C(F)(F)F)c1CCN1CCOCC1)CCCN4CCC3,-32.6,1.7,-10.0,-57.0,-58.3,10.4,·,·
O=C1C=C(Nc2ccccc2)C(=O)c2ccccc21,65.1*,2.9,·,-8.5,4.2,7.3,-1.4,2.8
COc1ccc2oc(C(=O)OCC(=O)Nc3cccc(S(=O)(=O)N4CCOCC4)c3)c(C)c2c1,43.5*,0.2,-0.1,-1.7,17.0,·,14.8,2.0
CCc1nnc(NC(=O)Cn2c(=O)oc3ccccc32)s1,-0.3,-0.1,-5.0,-2.6,2.2,16.0,·,·
CCCCCC1(C)NC(=S)N(c2ccccc2)N1 (configuration not stated),-2.2,-0.1,-2.8,-14.7,0.4,27.6,·,·
CC(C)C(=O)N1CCN(c2ccc([N+](=O)[O-])cc2Cl)CC1,55.4*,-0.1,·,15.3,-3.6,0.0,17.3*,-2.1
CCCCCCCC[n+]1cccc2c3ccccc3ccc21,57.3*,3.2,-1.9,20.2,12.8,-5.1,74.6*,3.6
N#Cc1ccc(/C=C2\CC3(OC(=O)c4ccc(F)cc4)CCCN2C3)cc1 (configuration not stated),·,·,·,·,-0.1,·,·,·
CCSc1nc2ccc(N3C(=O)C4C5C=CC(C5)C4C3=O)cc2s1 (configuration not stated),59.6*,0.0,-3.5,5.0,4.0,6.0,20.5,·
COC/C=C/C1=CC2=CC(=O)C(C)(OC(=O)c3ccco3)C(=O)C2=CO1 (configuration not stated),57.9*,·,-3.0,26.3,·,8.9,60.3*,·
O=C(c1cc([N+](=O)[O-])ccc1N1CCOCC1)N1CCN(c2ccc([N+](=O)[O-])cc2)CC1,56.1*,-0.2,·,6.5,0.1,·,5.0,·
CCCCN1C(=O)N2Cc3ccccc3C2CS1(=O)=O (configuration not stated),·,·,·,·,-1.8,·,·,·
COc1ccc(-n2ncc3c(=O)n(CC(C)=O)cnc32)cc1,42.8*,-0.1,-11.4,-3.4,0.0,·,-3.2,-1.7
